Results filed as inconclusive are left out. A number with no mark means an inactive call. Active and inactive are the calls of the source. Calls come from the whole dose curve; as a rule, active = well fitted cell-killing curve with a large enough effect; inconclusive = small, poorly fitted or top-dose-only effect; inactive = flat fitted curve, though single readings scatter.
Potency is the fitted concentration of half-maximal effect.

The nature of the assay: Quantitative highthroughput screen to assess conditional lethalithy of NOMO1 cells grown in RPMI1640 with dialyzed fetal bovine serum (RPMI+ds) (AID 1963877). Note: nearly all actives have a fitted effect of over 30% in size. To be noted: NOMO1 in RPMI+dialyzed FBS viability, ATP luminescence, 48 h; series mostly up to 45.8 µM; viability: at the top concentration. The text has this:
Assay Provider: Jason Cantor Ph.D.
Department of Biochemistry
University of Wisconsin-Madison, Madison, WI, USA
Chemical screening studies have identified drug sensitivities across hundreds of cancer cell lines but most putative therapeutics fail to translate. Discovery and development of drug candidates in models that more accurately reflect nutrient levels in human blood is a major challenge. Here we performed high-throughput screens in conventional versus Human Plasma-Like Medium (HPLM) to identify compounds that were "missed" when screening using the artificial culture condition. Sets of conditional anticancer compounds spanned phases of clinical development and included non-oncology drugs were assessed. […] We also traced conditional phenotypes for several chemotherapeutics to availability of HPLM-specific metabolites and confirmed others for compounds whose reported targets are encoded by nonessential genes. Our findings establish generalizable strategies for exploiting conditional lethality in HPLM to reveal therapeutic candidates and mechanisms of action in cancer cells.
Described herein are the results of each viability screens against three cell lines: NOMO1 (an acute myeloid leukemia cell line); P12-Ichikawa (a T-cell acute lymphoblastic leukemia); and SEM (a B-cell ALL). Each assay was screened using 3 different cell culture media: homemade human plasma-Like medium with 10% dialyzed fetal bovine serum (HPLM+ds); RPMI1640 with 10% untreated FBS and 5mM glucose (RPMI+s); and RPMI1640 with 10% dialyzed fetal bovine serum and 5 mM glucose (RPMI+ds).
PROTOCOL TABLE (as described by Inglese J, Shamu CE and Guy RK. 2007)
SEQUENCE No. (e.g., 1, 2, 3, etc.); […] (e.g., Cells, Incubation, Reagent, etc.); VALUE and DESCRIPTION.
1; Cells; 5 uL; white, solid bottom 1536-well Greiner assay plate.
2; Compounds; 23 nL; Kalypsis pin tool (Wako USA) equipped with a 1536-well pin head to transfer to the assay plates.
3; Incubation; 48 hours; 37C incubation.
4; Reagent; 3 uL; CellTiter Glo (Promega).
5; Incubation; 5 min, room temperature
6; Detection; Luminescence, Viewlux PerkinElmer.
NOTES (numbers refer to Sequence numbers above)
1. Briefly, 5 ul of cell reagent was dispensed using a Multidrop Combi Dispenser. The NOMO1 and SEM cells were plated at 500 cells/well and the P12-Ichikawa line at 1000 cells/well.
2. After seeding the cells, 23 nL of MIPE 4.1 library compounds (in DMSO) were added to each plate using a Kalypsys 1536 Pintool dispenser. Bortezomib at final concentration of […] and DMSO were added to each plate as positive and negative controls respectively. For each screen, MIPE 4.1 compounds were added over an eleven-point concentration range […] in 3-fold dilutions.
3. Each plate was covered with a stainless steel gasketed lid to prevent evaporation and incubated for 48 hour at 37C, 95% relative humidity, and 5% CO2.
4-5. Three microliter CellTilter-GloTM luminescent substrate mix (Promega) reagent was added to the assay plate and incubated at room temperature for 5 min.
6. The luminescence signal was measured using a ViewLux (PerkinElmer) multiplate reader with a 2 second exposure time per plate. Data for each compound were normalized as percent viability such that measurements for DMSO and the empty well controls in each plate were defined as 100% and 0%, respectively.
For `CC(C=CC(=O)NO)=C[C@@H](C)C(=O)c1ccc(N(C)C)cc1`, the Potency was 1.87 µM (active).
Take `Cc1cn([C@H]2C[C@H](N=[N+]=[N-])[C@@H](CO)O2)c(=O)[nH]c1=O`: the Potency was 1.87 µM (active).
On to `CC(=O)O[C@]1(C(C)=O)CC[C@H]2[C@@H]3C=C(C)C4=CC(=O)CC[C@]4(C)[C@@H]3CC[C@@]21C`, for which the viability (in general, a read-out of living cells in per cent, often relative to untreated cells) was 110%.
The same measure, in the same setting: the value for `NC[C@H]1O[C@H](O[C@H]2[C@@H](O)[C@@H](O[C@H]3O[C@H](CO)[C@@H](O)[C@H](N)[C@@H]3O)[C@H](N)C[C@@H]2N)[C@H](N)C[C@H]1O` was 109%.
Same read-out and setting: next, `C[C@@]12C[C@@]3(O)O[C@@H](O1)[C@]1(COC(=O)c4ccccc4)[C@@H]3C[C@@]12O[C@@H]1O[C@H](CO)[C@@H](O)[C@H](O)[C@@H]1O`: 82.9%.
On the same count and under the same terms, next, `O=C(O)C1=CC(O)C(O)[C@H](O)C1` (stereo not given in full): 88.3%; `CCC[C@@H](NC(=O)[C@@H]1[C@H]2CCC[C@@H]2CN1C(=O)[C@@H](NC(=O)[C@@H](NC(=O)c1cnccn1)C1CCCCC1)C(C)(C)C)C(=O)C(=O)NC1CC1`: 88.4%; `CC[C@H](NC(C)C)[C@H](O)c1ccc(O)c2[nH]c(=O)ccc12`: 100%.
Take `CCCCC(C=O)NC(=O)C(CC(C)C)NC(=O)OCc1ccccc1` (stereo not given): the “viability” value was 91.3%.
On the same count and under the same terms, next, `O=C(O)Cc1cccc(OCCCN(Cc2cccc(C(F)(F)F)c2Cl)CC(c2ccccc2)c2ccccc2)c1`: 102%.
`C[C@@H]1CN(CC(=O)N2CC(C)(C)c3ncc(Cc4ccc(F)cc4)cc32)[C@@H](CN2CCOC[C@H]2C)CN1`: the Potency is 20.9 µM (active).
Regarding `CN1CCN(C2=Nc3cc(Cl)ccc3Nc3ccccc32)CC1`, the “viability” value was 76.3%.
As to `COC1CCC(C(=O)c2ccc3nc4c(cc3c2)CCCO4)CC1` (stereo not given), the Potency was 18.7 µM (active).
Regarding `CCC(C)N(C)C(=O)c1cc2ccccc2c(-c2ccccc2Cl)n1` (stereo not given), the “viability” value was 94.7%.
In the case of `COC[C@H](NC(=O)c1cnc(C)s1)C(=O)N[C@@H](COC)C(=O)N[C@@H](Cc1ccccc1)C(=O)[C@@]1(C)CO1`, the Potency is 0.469 µM (active).
Consider `CCOC(=O)C(C)Oc1cccc2c(=O)n(CC(=O)Nc3ccc4c(c3)OCCO4)ccc12` (stereo not given), for which the “viability” value was 109%.
On to `CN(C)CCOc1cc(-c2cn[nH]c2)ccc1NC(=O)C1COc2ccccc2O1` (stereo not given), for which the Potency is 6.62 µM (active).
On the same count and under the same terms, next, `CC(=NNC(=S)N1CCC1)c1ccccn1`: 0.0053 µM (active).
`Cn1cc(-c2ccc3ncc(Cc4ccc5ncccc5c4)n3n2)cn1`: the “viability” value was 93.7%.
Same read-out and setting: next, `O=C(c1ccc(OCCN2CCCCC2)cc1)c1c(-c2ccc(O)cc2)sc2cc(O)ccc12`: 79.3%; `CNS(=O)(=O)CCc1ccc2[nH]cc(C3CCN(C)CC3)c2c1`: 90.1%.
As to `CCOc1cc2c(c(F)c1OCC)C(=N)N(CC(=O)c1cc(N3CCOCC3)c(OC)c(C(C)(C)C)c1)C2`, the “viability” value was 100%.
For `CN(C)c1ccc(Nc2nc(N)n(C(=O)c3c(F)cccc3F)n2)cc1`, the Potency is 11.8 µM (active).
With `CC(C)(C)OC(=O)N[C@H]1CCCCCC=C[C@@H]2C[C@@]2(C(=O)NS(=O)(=O)C2CC2)NC(=O)[C@@H]2C[C@@H](OC(=O)N3Cc4cccc(F)c4C3)CN2C1=O`, the “viability” value is 101%.
The same measure, in the same setting: next, `O=C1NC(=O)C(=Cc2ccc(-c3ccc(F)cc3)o2)S1`: 105%.
In the case of `CC1=C[C@@H]2[C@@H]([C@@H](O)C[C@@]3(C)[C@H]2C[C@@H](C)[C@]3(O)C(=O)CO)[C@@]2(C)Cc3cnn(-c4ccccc4)c3C=C12`, the “viability” value was 87.8%.
The same measure, in the same setting: the value for `N[C@@]1(C(=O)O)CS(=O)(=O)[C@H]2[C@H](C(=O)O)[C@H]21` was 88.9%.
Same read-out and setting: the value for `CCS(=O)(=O)N1CC(CC#N)(n2cc(-c3ncnc4[nH]ccc34)cn2)C1` was 90.1%; that for `COc1cc([C@@H](CC(=O)O)c2ccc(C)c(CN3C[C@@H](C)Oc4ccccc4S3(=O)=O)c2)cc2nnn(C)c12` was 79.2%.
As to `NC(=O)c1cnccn1`, the “viability” value was 100%.
The same measure, in the same setting: the value for `CCC1(C)CC(=O)NC1=O` (stereo not given) was 102%; that for `NC(N)=Nc1nc(CSCCC(N)=NS(N)(=O)=O)cs1` was 104%.
Regarding `C[C@H]1[C@H](O)O[C@@H]2O[C@@]3(C)CC[C@@H]4[C@H](C)CC[C@@H]1[C@@]24OO3`, the Potency was 2.09 µM (active).
On to `C[C@H]1C[C@H]2[C@@H]3CCC4=CC(=O)C=C[C@]4(C)[C@@H]3C(=O)C[C@]2(C)[C@@]1(O)C(=O)CO`, for which the “viability” value was 106%.
Consider `N[C@@H](Cc1cc(I)c(Oc2cc(I)c(O)c(I)c2)c(I)c1)C(=O)O`, for which the “viability” value was 101%.
`NC(=O)c1ccc(N(C(N)=O)c2c(F)cccc2F)nc1-c1ccc(F)cc1F`: the “viability” value was 107%.
The same measure, in the same setting: the value for `CCn1c(-c2nonc2N)nc2c(C#CC(C)(C)O)ncc(OC[C@H]3CCCNC3)c21` was 83.7%; that for `Cc1noc(NS(=O)(=O)c2ccc(N)cc2)c1C` was 87.6%.
For `NCC(=O)Nc1ccc(-n2nc(C(F)(F)F)cc2-c2ccc3c(ccc4ccccc43)c2)cc1`, the Potency is 9.35 µM (active).
Still for that read-out and setting: next, `Cc1ccc(-c2ncn(-c3ccc(Nc4nccc(-c5cccc(N6CCOCC6)c5)n4)cc3)n2)cn1`: 0.372 µM (active).

The record behind these values is PubChem BioAssay (NCATS).
